# Screening results: PubChem, The Scripps Research Institute Molecular Screening Center
# An excerpt weighted towards active compounds, which were near 0.9% of everything screened.
# PPARg SRC1 recr = agonists of human PPARgamma SRC-1 coactivator recruitment. P37231. PPARgamma-SRC-1 coactivator recruitment biochemical assay. activation, % at 8 µM. actives 0.41% (n = 200,000). AID 631; in the data active = activation above about 19%;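 also: 0% = DMSO and 100% = reference agonist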
# Target sequence (P37231 whole entry, looked up): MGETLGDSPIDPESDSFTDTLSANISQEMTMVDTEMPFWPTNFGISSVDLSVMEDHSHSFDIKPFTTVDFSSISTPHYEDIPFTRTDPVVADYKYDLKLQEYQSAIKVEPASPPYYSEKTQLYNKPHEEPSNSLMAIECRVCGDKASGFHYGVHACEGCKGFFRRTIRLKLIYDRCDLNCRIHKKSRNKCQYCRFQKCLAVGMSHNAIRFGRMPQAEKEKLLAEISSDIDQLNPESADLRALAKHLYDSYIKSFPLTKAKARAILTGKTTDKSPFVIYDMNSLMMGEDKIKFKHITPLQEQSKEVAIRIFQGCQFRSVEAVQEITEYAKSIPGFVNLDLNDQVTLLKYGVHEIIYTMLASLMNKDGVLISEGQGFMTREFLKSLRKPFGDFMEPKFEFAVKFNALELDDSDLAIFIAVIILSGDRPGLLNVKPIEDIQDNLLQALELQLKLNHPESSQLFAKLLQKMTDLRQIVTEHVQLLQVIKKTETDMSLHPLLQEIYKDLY
# PPARg SRC-2 ag = promotes SRC-2 coactivator recruitment by human PPARgamma. P37231. PPARgamma LBD-SRC-2 recruitment, biochemical. AID 1032. actives 0.34% (n = 200,000). activation, % at 8 µM;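 also: 0% = vehicle and 100% = reference agonist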
# PPARg SRC-3 ag = agonists of human PPARgamma SRC-3 coactivator recruitment; actives 0.26% (n = 200,000); AID 731; biochemical PPARgamma/SRC-3 coactivator recruitment assay; activation, % at 8 µM; in the data active = activation above about 23%;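 also: 0% = DMSO and 100% = reference agonist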
# SRC1 TRFRET art = flags TR-FRET format artefacts in PPARgamma SRC-1 recruitment agonist screen; TR-FRET detection artefact counter-screen, emission ratio; stronger effect = higher value; TR-FRET ratio at 8 µM; actives 0.34% (n = 99,000); AID 1051; in the data active = TR-FRET ratio above about 2300
# SRC2 TRFRET art = flags TR-FRET format artefacts in PPARgamma SRC-2 recruitment agonist screen; TR-FRET artefact counter-screen; stronger effect = higher value; TR-FRET ratio at 8 µM; actives 0.4% (n = 200,000); in the data active = TR-FRET ratio above about 2000
# SRC3 TRFRET art = TR-FRET artefact, counter-screen to PPARgamma/SRC-3 agonist assay; PPARgamma/SRC-3 format; stronger effect = higher value; TR-FRET ratio at 8 µM; actives 0.39% (n = 99,000); in the data active = TR-FRET ratio above about 2000
# PPARg SRC2 ag = human PPARgamma SRC-2 recruitment agonism, confirmation | shares compounds with PPARg SRC-3 ag | biochemical SRC-2 recruitment by PPARgamma | activation, % at 8 µM | actives 52% (n = 790);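 also: 0% = vehicle alone and 100% = reference agonist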
# PPARg SRC1 conf = confirmation of agonists of SRC-1 recruitment by human PPARgamma; shares compounds with PPARg SRC-3 ag; actives 43% (n = 790); PPARgamma–SRC-1 coactivator recruitment biochemical assay; activation, % at 8 µM; in the data active = activation above about 20%;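 also: 0% = vehicle wells and 100% = reference agonist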
# PPARg SRC3 conf = confirmation of agonists of SRC-3 recruitment by human PPARgamma. actives 29% (n = 790). AID 1301. shares compounds with PPARg SRC-3 ag. activation, % at 8 µM. biochemical PPARgamma-SRC-3 coactivator recruitment, agonist mode; in the data active = activation above about 24%;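 also: 0% = vehicle wells and 100% = reference agonist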
# Starred values were filed as active, the others as inactive; . = not tested or not shown. Rule as the data show it, unless noted: active = activation above about 22%; inactive = the rest.
SMILES,PPARg SRC1 recr,PPARg SRC-2 ag,PPARg SRC-3 ag,SRC1 TRFRET art,SRC2 TRFRET art,SRC3 TRFRET art,PPARg SRC2 ag,PPARg SRC1 conf,PPARg SRC3 conf
COc1ccc(C2C(C(=O)N3CCC(C(N)=O)CC3)CC(=O)N2c2ccc(OC)cc2)cc1 (stereo not drawn),-5,-5,3,1747,1531,1483,.,.,.
CN1C(=O)CS/C1=N\NC(=O)COc1cccc2cccnc12,-5,-10,0,1758,1546,1303,.,.,.
COc1ccccc1C(=O)O/N=C(/c1ccncc1)c1ccc([N+](=O)[O-])cc1,4,-2,0,1815,1409,1650,.,.,.
COc1cc(-c2nnc(SCC(=O)N3c4ccccc4Sc4ccccc43)o2)cc(OC)c1OC,2,-3,7,.,1583,.,.,.,.
Cc1c(Cl)c(-c2n[nH]c(=S)n2-c2ccc(F)cc2)nn1C,33*,31*,48*,.,2050*,.,28*,17,19
CCC1CCCCN1C(=O)CSc1nnc(-c2ccc(OC)cc2)o1 (stereo not drawn),-2,5,15,.,1364,.,.,.,.
Cn1c(-c2ccco2)n[nH]c1=S,10,14,5,2042,1882,1797,.,.,.
Clc1ccccc1-c1nnc2sc(-c3ccc(Br)o3)nn12,5,12,18,.,1961,.,.,.,.
COc1ccccc1CN(C)C(=O)c1ccc2c(c1)NC(=O)CS2,-4,8,48*,.,1488,.,.,.,.
Cc1occc1C(=O)N/N=C/C=C\c1ccccc1[N+](=O)[O-],10,5,6,1846,1654,1550,.,.,.
O=C(CSc1c2c(nc3ccccc13)CCC2)N1CCCC1,8,0,2,2117,1536,1706,.,.,.
O=C(COC(=O)c1cc(-c2cccc(Br)c2)nc2ccccc12)NCC1CCCO1 (stereo not drawn),-6,2,3,1864,1589,1524,.,.,.
CCCCC(CC)CNC(=O)C(Cc1ccccc1)NS(=O)(=O)c1ccc2c(c1)CCC(=O)N2 (stereo not drawn),1,-3,2,1783,1467,1712,.,.,.
O=C(CNS(=O)(=O)c1ccc2ccccc2c1)OCC(=O)c1ccc(Br)s1,33*,61*,69*,.,2540*,.,55*,35*,38*
COc1ccc(S(=O)(=O)N2CCC(N3CCN(Cc4ccccc4)CC3)CC2)cc1,-3,-3,-4,1599,1489,1572,.,.,.
CCn1c(=O)c(=O)[nH]c2cc(C(=O)NC3CC3)ccc21,3,2,0,1982,1462,1661,.,.,.
CC(C)Sc1nc2sc3c(c2c2nnc(SCC(=O)NCc4ccco4)n12)CCCC3,19*,10,11,.,1699,.,9,0,5
Cc1ccc(C2C(C#N)=C(N)SC(N)=C2C#N)cc1,9,4,10,.,1666,.,.,.,.
Cc1cc2nc(-c3ccc(SCc4ccccc4C#N)nc3)[nH]c2cc1C,36*,59*,46*,.,2284*,.,32*,20*,20
O=C(CSc1ncnc2c1oc1ccccc12)Nc1nc2ccccc2s1,30*,12,39*,.,1783,.,44*,31*,28*
Cc1ccc2nc(-c3ccc(SCC(=O)O)nc3)[nH]c2c1,11,7,12,.,1849,.,.,.,.
CSc1ccccc1-c1n[nH]c(=S)o1,70*,96*,44*,4008*,3652*,3610*,51*,33*,34*
Cc1ccc(-c2cc(-c3ccccc3)c(C#N)c(N)n2)o1,8,5,-4,.,1836,.,.,.,.
Cc1cc2cc(CNC(=O)c3ccc(S(=O)(=O)N4CCCCC4)cc3)ccc2n1C,83*,74*,111*,.,4697*,.,173*,143*,102*
Brc1cc(Br)c2nc(-c3ccc(N4CCOCC4)cc3)ccc2c1,25*,22*,35*,.,2276*,.,24*,14,16
